Mtb bLac sens: beta-lactam sensitization of Mtb H37Rv, H37Rv; inhibition, % at 25 µM; M. tuberculosis H37Rv growth with meropenem, percent inhibition; 330,000 compounds, 0.27% hits; call rule not given here;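 further: growth measured after seven days incubation then overnight dye step; 0% = bacteria only wells and 100% = bacteria with antibiotic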
Rv3671c inh: Rv3671c serine protease inhibitors, primary screen, biochemical, fluorescence polarization, M. tuberculosis H37Rv; P9WHR9; inhibition, % at 5.96 µM; 320,000 compounds, 0.048% hits; AID 2606, 2010; in the data active means inhibition above about 38%;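 further: extracellular domain of Rv3671c used as enzyme; 0% = enzyme with DMSO and 100% = no enzyme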
Target sequence (P9WHR9 whole entry, looked up, the tested form may be a part): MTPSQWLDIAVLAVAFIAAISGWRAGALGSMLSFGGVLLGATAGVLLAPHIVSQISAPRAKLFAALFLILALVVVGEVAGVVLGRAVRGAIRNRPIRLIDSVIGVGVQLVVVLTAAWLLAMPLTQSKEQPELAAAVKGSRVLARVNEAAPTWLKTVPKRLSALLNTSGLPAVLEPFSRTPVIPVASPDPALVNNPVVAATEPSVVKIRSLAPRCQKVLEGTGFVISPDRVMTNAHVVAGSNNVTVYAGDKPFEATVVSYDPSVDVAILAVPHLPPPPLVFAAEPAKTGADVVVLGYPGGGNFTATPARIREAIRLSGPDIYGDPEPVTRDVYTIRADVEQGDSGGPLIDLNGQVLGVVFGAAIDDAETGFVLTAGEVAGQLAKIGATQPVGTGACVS
FBA Mtb inh: Mtb FBA enzyme inhibitors, primary screen, biochemical, fluorescence, strain H37Rv; AID 588726, 2011; 360,000 compounds, 2.3% hits; inhibition, % at 1 µM; purified M. tuberculosis FBA, fluorescence read-out; in the data active means inhibition above about 27%;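 further: 0% = vehicle and 100% = reference inhibitor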
UGM FP inh: M. tuberculosis UGM enzyme inhibitors, primary screen, biochemical, fluorescence polarization, single point | purified UGM, fluorescence polarization probe displacement | inhibition, % at 10 µM | 320,000 compounds, 0.06% hits | AID 504406, 2011; in the data active means inhibition above about 10%, passing the limit was not always enough; inconclusive means no clear call, values can overlap the other calls
GDH-TPI inh: GDH-TPI coupling enzyme inhibitors, primary screen, artefact control for M. tuberculosis FBA inhibitor project, biochemical, absorbance, full deck; GDH-TPI coupled enzyme counterscreen, NADH absorbance; AID 588335, 2011; inhibition, % at 4.8 µM; 360,000 compounds, 1.2% hits; in the data active means inhibition above about 30%;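 further: 0% = DMSO wells and 100% = wells lacking the enzyme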
RecA splice inh: Mtb RecA intein splicing inhibitors, primary screen, biochemical, fluorescence, HTS. Protein RecA (Mycobacterium tuberculosis (strain ATCC 25618 / H37Rv)), P9WHJ3. cell-free RecA intein splicing. inhibition, % (test concentration not listed). 290,000 compounds, 0.75% hits. AID 2221, 2009; in the data active means inhibition above about 30%; inconclusive means no clear call, values can overlap the other calls;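 further: 0% = vehicle wells and 100% = reference inhibitor control wells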
* hit, by the source's call. Only some compounds are listed: those with a hit (about 4% of all), similar ones and a draw of the others.

Screening N#CCCN(C(=O)COC(=O)COc1ccccc1Cc1ccccc1)c1ccccc1 returned Mtb bLac sens 1.0, Rv3671c inh -6.1, FBA Mtb inh -2.5, UGM FP inh -0.2 and GDH-TPI inh -4.7.
For O=C(NCCN1CCOCC1)c1cc(-c2ccccc2Cl)nc2ccccc12 the results were Mtb bLac sens -2.3, Rv3671c inh -12.9, FBA Mtb inh -0.7, UGM FP inh -1.3, GDH-TPI inh 5.6 and RecA splice inh -2.1.
Screening CN(C)c1ccc(-c2n[nH]c(=S)n2-c2ccccc2)cc1 returned Mtb bLac sens 13.7, Rv3671c inh 3.8, FBA Mtb inh 23.0, UGM FP inh -1.2, GDH-TPI inh 3.1 and RecA splice inh -1.4.
`CNC(=O)c1cc2ccc(OC)cc2oc1=O` gave Mtb bLac sens -5.1, Rv3671c inh 1.3, FBA Mtb inh active, UGM FP inh 0.6, GDH-TPI inh 29.9 and RecA splice inh -1.5.
`CC(C)=CCN1CCN(Cc2cc(C(C)C)n[nH]2)CC1CCO` (stereo not drawn) gave Mtb bLac sens -5.5, Rv3671c inh -4.8, FBA Mtb inh 1.8, UGM FP inh 3.2, GDH-TPI inh -8.1 and RecA splice inh -0.4.
For O=C(Cc1ccc([N+](=O)[O-])cc1)c1c(O)cc(O)cc1O the results were Mtb bLac sens -4.6, Rv3671c inh -0.5, FBA Mtb inh -1.3, UGM FP inh 0.9, GDH-TPI inh 35.1* and RecA splice inh 2.2.
Screening CCCn1cc(S(=O)(=O)c2ccc(OC)cc2)c(=O)c2cc(OC)ccc21 returned Mtb bLac sens inconclusive, Rv3671c inh -9.4, FBA Mtb inh 3.4, UGM FP inh 0.8, GDH-TPI inh 19.0 and RecA splice inh 14.9.
For O=c1ccn(C2CCCO2)c(=O)[nH]1 (stereo not drawn) the results were FBA Mtb inh -3.3 and GDH-TPI inh 0.5.
Screening CCCS(=O)(=O)Nc1c(C(=O)O)[nH]c2ccc(OC)cc12 returned Mtb bLac sens -6.9, Rv3671c inh -6.6, FBA Mtb inh 128.7*, UGM FP inh 1.5, GDH-TPI inh 1.4 and RecA splice inh 4.1.
Screening COC(=O)c1ccccc1NC(=O)/C=C/c1cc(OC)c(OC)c(OC)c1 returned Mtb bLac sens -4.6, Rv3671c inh -0.4, FBA Mtb inh 3.1, UGM FP inh -1.0, GDH-TPI inh 36.2* and RecA splice inh -2.3.
`COc1ccc(C2C(C(C)=O)=C(O)C(=O)N2CCc2ccccc2)c(OC)c1` (stereo not drawn) gave Mtb bLac sens -2.7, Rv3671c inh -11.1, FBA Mtb inh -3.3, UGM FP inh -0.5, GDH-TPI inh 37.3* and RecA splice inh -2.1.
Cn1nc(C(=O)Nc2nc3ccc(S(C)(=O)=O)cc3s2)ccc1=O was read as Mtb bLac sens -2.2, Rv3671c inh -4.1, FBA Mtb inh -5.8, UGM FP inh -4.8, GDH-TPI inh 60.6* and RecA splice inh 1.6.
O=C(N/N=C/c1cc2c(cc1Br)OCO2)c1cc2ccccc2o1 was read as Mtb bLac sens 3.7, Rv3671c inh -8.9, FBA Mtb inh 6.7, UGM FP inh -2.2, GDH-TPI inh 21.7 and RecA splice inh 0.3.
Screening Cc1ccccc1N(CC(=O)NC1CCCC1)C(=O)C1(C)CC(=O)N=C2C=CC(Cl)=CN21 (stereo not drawn) returned Mtb bLac sens 0.0, Rv3671c inh -5.8, FBA Mtb inh 155.0*, UGM FP inh 0.5, GDH-TPI inh 8.1 and RecA splice inh -3.3.
Screening CCOC(=O)c1cc2c(=O)n3ccccc3nc2n(CCOC)c1=NC(=O)C(C)(C)C returned Mtb bLac sens 8.6, Rv3671c inh 2.5, FBA Mtb inh active, UGM FP inh -1.6, GDH-TPI inh -8.4 and RecA splice inh -193.8.
Screening Cc1cc(F)ccc1-c1cc(C(=O)N2CCN(c3ccncc3)CC2)[nH]n1 returned FBA Mtb inh -1.7 and GDH-TPI inh 0.9.
Cc1nn(CC(C)C)c(Cl)c1C(=O)NCC1CCCO1 (stereo not drawn) was read as FBA Mtb inh 5.1 and GDH-TPI inh 6.2.
Screening Cc1cccc(NC(=O)N2C3CCCC2CC(NC(=O)C(C)(C)C)C3)c1 (stereo not drawn) returned Mtb bLac sens -2.5, Rv3671c inh 1.9, FBA Mtb inh -1.0, UGM FP inh -0.2, GDH-TPI inh 0.0 and RecA splice inh -3.0.
Screening COC(=O)c1nc(-c2ccc(C)cc2)oc1N(C)C returned Mtb bLac sens -1.5, Rv3671c inh 0.4, FBA Mtb inh 114.6*, UGM FP inh -0.5, GDH-TPI inh 17.5 and RecA splice inh 1.0.
`O=C(COc1ccc2c3c(c(=O)oc2c1)CCC3)NCc1ccncc1` gave Mtb bLac sens 1.4, Rv3671c inh 5.3, FBA Mtb inh 19.8, UGM FP inh -4.3, GDH-TPI inh 8.9 and RecA splice inh -0.9.
Screening Cc1c(C(=O)N2CCCCC2)sc(NC(=O)c2ccco2)c1C#N returned Mtb bLac sens -11.4, Rv3671c inh -3.2, FBA Mtb inh -2.3, UGM FP inh 1.0, GDH-TPI inh 40.1* and RecA splice inh -0.8.
Screening Cc1c(C)n(C)c2ccc(C(=O)NCCCN3CCN(c4ccc(F)cc4)CC3)cc12 returned Mtb bLac sens 13.9, Rv3671c inh -2.1, FBA Mtb inh -0.7, UGM FP inh 5.4, GDH-TPI inh 10.3 and RecA splice inh -1.2.
Screening CCn1c(SCC(=O)N2CCCCC2)nc2c(c1=O)SCC2 returned Mtb bLac sens -7.5, Rv3671c inh -6.6, FBA Mtb inh 3.0, UGM FP inh 0.5, GDH-TPI inh 6.4 and RecA splice inh -0.6.
COC(=O)C12CCc3c(ccc4cc(OC)ccc34)C1=CC(=O)C2 (stereo not drawn) was read as FBA Mtb inh active and GDH-TPI inh 45.4*.
CCC(CC)COC(=O)C1=C(C)NC(=O)NC1c1ccc2c(c1)OCO2 (stereo not drawn) was read as Mtb bLac sens 6.8, Rv3671c inh 0.1, FBA Mtb inh 0.1, UGM FP inh 1.6, GDH-TPI inh 2.9 and RecA splice inh 1.7.
Screening O=c1[nH]c(/C=C\c2ccc(O)cc2)nc(O)c1[N+](=O)[O-] returned Mtb bLac sens 3.2, Rv3671c inh -1.7, FBA Mtb inh -9.8, UGM FP inh 4.2, GDH-TPI inh 41.3* and RecA splice inh -0.3.
CCN1CCN(c2ncnc3c2sc(=S)n3-c2ccccc2)CC1 was read as Mtb bLac sens -12.4, Rv3671c inh -6.0, FBA Mtb inh 2.1, UGM FP inh -1.9, GDH-TPI inh 38.6* and RecA splice inh 0.5.
Screening COCCCNC(=S)N(CCCO)Cc1cc2cc3c(cc2[nH]c1=O)OCO3 returned Mtb bLac sens 0.9, Rv3671c inh 0.9, FBA Mtb inh 21.9, UGM FP inh 0.5 and GDH-TPI inh 32.2*.
For NC(=O)c1cccc(-c2cccc3nccn23)c1 the results were FBA Mtb inh 2.3 and GDH-TPI inh 1.8.

Screening data as filed in PubChem BioAssay.
